Source: PubChem BioAssay AID686978 (National Center for Advancing Translational Sciences (NCATS), 2013)
In all, about 420,000 compounds went through this assay and about 64,000 (15%) were called active. Another 27% or so got no clear call; they are omitted. Only a sample is shown. A number with no mark means an inactive call. Calls follow the shape of the dose curve; as a rule, active = well fitted inhibition curve with a large enough effect; inconclusive = small, poorly fitted or top-dose-only effect; inactive = flat fitted curve, though single readings scatter.

assay: qHTS for Inhibitors of human tyrosyl-DNA phosphodiesterase 1 (TDP1): qHTS in cells in absence of CPT; conditions: DT40 Tdp1-/- hTDP1 cells, no CPT, ATP luminescence, 48 h; activity change, negative = growth inhibition: at 46.2 µM (top of the series); also: nearly all actives have a fitted effect of over 55% in size
How it was run: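 Chicken DT40 Tdp1-/- cells complemented with human TDP1, screened without camptothecin (DMSO vehicle only), 400 cells/well. Compounds pin-transferred, cells incubated at 37 °C for at least 48 hr. Growth read as ATP-dependent luminescence (CellTiter-Glo, 30 min at RT).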
% is scaled to controls: 0 for no effect and ±100 for the full control effect; potency is read from the fitted curve at half-maximal effect.

SMILES	activity change, negative = growth inhibition [%]	Potency
O=C(Nc1ccc(OCCO)cc1)c1csc([C@H]2C[C@H](O)[C@@H](CO)O2)n1	-6.08	–
O=C(O)CCC(=O)N(Cc1ccccc1)Cc1ccccc1	2.82	–
CCn1ccnc1CN(C)Cc1nc(-c2ccc3c(c2)OCO3)no1	-24.4	–
CCc1ccc(C(=O)NC(=S)Nc2ccccc2N2CCOCC2)cc1	-13.2	–
Cc1ccc(-n2nc(CO)c(C(=O)NCCc3ccccc3)n2)cc1	3.15	–
O=C1CN(C(=O)COC(=O)/C=C/c2ccc(F)cc2)c2ccccc2N1	-5.94	–
Cc1nn(-c2ccccc2)c(C)c1NC(=O)COC(=O)c1cc(Cl)ccc1O	-6.13	–
COc1ccc(Cc2nnc(N/N=C/c3ccccc3O)[nH]c2=O)cc1OC	–	0.0206 µM (active)
CCOC(=O)c1ccc(N2C(=O)CC(N(C)Cc3ccccc3)C2=O)cc1 (configuration not stated)	18.2	–
Cc1ccsc1C(=O)N[C@@H](C)c1nnc2ccccn12	-7.07	–
CCOC(=O)c1c(C)[nH]c(C)c1S(=O)(=O)N1CCCC(C(=O)NCc2ccccc2Cl)C1 (configuration not stated)	-27.1	–
CSC(=S)N/N=C/c1c[nH]c2ccccc12	–	0.92 µM (active)
O=C(Nc1ccc2c(c1)OCCO2)C1c2ccccc2OCC(=O)N1Cc1ccccn1 (configuration not stated)	-7.48	–
CCOC(=O)N1CCC(NC(=O)C(NS(=O)(=O)c2ccc3c(c2)CCN3C(=O)CC)C(C)C)CC1 (configuration not stated)	-2.64	–
CS(=O)(=O)N1CCN(C(=O)c2cc3ccccc3oc2=O)CC1	-3.02	–
C/C(N)=C(/C#N)C(=O)COC(=O)CNS(=O)(=O)c1ccc(C)cc1	-4.68	–
O=C(NN=C1CCC(=NNC(=O)c2cccnc2)CC1)c1cccnc1	15	–
O=C(CCc1ccccc1)NNc1ccc(F)cc1	-26.9	–
Cc1c(C)c2ccc(OCC(=O)N3CCN(c4cccc(Cl)c4)CC3)cc2oc1=O	–	10.3 µM (active)
N#Cc1cc([N+](=O)[O-])ccc1NCC1CCCO1 (configuration not stated)	-0.195	–
O=S(=O)(c1ccc(-c2ccccc2)cc1)N1CCCC1	6.42	–
CCCCOc1ccc(C(C)(O)CCN2CCOCC2)cc1 (configuration not stated)	-21.9	–
COc1cccc(-n2c(Cc3cc(=O)[nH]c(=O)[nH]3)nnc2SCC(=O)Nc2ccccc2)c1	0.566	–
COc1ccc(NC(=O)c2c(SC)nsc2SC)cc1	-15.8	–
COc1ccc(OCCCC(=O)NCCc2ccccc2)cc1	-0.81	–
CC(=O)NC12CC3CC(C1)CC(C(=O)N1CCN(C(=O)c4ccco4)CC1)(C3)C2	22.3	–

SMILES	activity change, negative = growth inhibition [%]	Potency
CC(=O)c1cccc(NC(=O)C2COc3ccccc3O2)c1 (configuration not stated)	8.91	–
CN(C)CCCNC(=O)c1cc(C(=O)Cc2ccc(Cl)cc2)c[nH]1	-22.6	–
Cc1cc(=O)oc(C)c1C(=O)NCc1ccc(F)cc1	1.68	–
COCCn1c(=O)c(C)nc2cnc(N(C)C)nc21	-27.8	–
O=C(CCc1ccc(S(=O)(=O)N2CCOCC2)cc1)NN=C1CCCCCCC1	-23.8	–
CC(=O)N1c2ccc(S(=O)(=O)N3CCCC(C(=O)Nc4cccc(Cl)c4)C3)cc2CC1C (configuration not stated)	–	20.6 µM (active)
Cn1c(N)c(C(=O)COC(=O)c2ccccc2NCc2ccco2)c(=O)n(C)c1=O	-17.3	–
Cc1cc(C)c2c(=O)n3c(nc2c1)C(CC(C)C)NC(=O)c1cc2ccccc2cc1-3 (configuration not stated)	–	4.61 µM (active)
CCCCn1nnnc1C1(C)CCC(=O)N1Cc1ccc(OC)c(OC)c1 (configuration not stated)	-5.49	–
CS(=O)(=O)N(CC(=O)N1CCCCCC1)c1cccc(Cl)c1Cl	-28.3	–
CCOc1ccc(S(=O)(=O)NCCC(=O)NCC2CCCO2)cc1 (configuration not stated)	6.02	–
COCCN(C(=O)C(C)C)c1nnc(-c2ccc(C(C)(C)C)cc2)s1	–	20.6 µM (active)
Cc1ccc(CN2CC(C(=O)NNC(=O)Cn3ccc(C(F)(F)F)n3)CC2=O)cc1 (configuration not stated)	8.84	–
CCN(CC(=O)NC1CCS(=O)(=O)C1)S(=O)(=O)c1ccccc1 (configuration not stated)	5.32	–
COc1ccc(C(CNC(=O)c2ccc(OCc3cscn3)cc2)N2CCCC2)cc1 (configuration not stated)	-19.4	–
CN1CN(C)c2ccc([N+](=O)[O-])c3cccc1c23	-15.8	–
O=C(O)CC(Cc1ccccc1)C(=O)Nc1ccc([N+](=O)[O-])cc1 (configuration not stated)	-13.4	–
CN(CC(=O)NCc1ccc2c(c1)OCO2)CC(=O)Nc1ccc(F)c(F)c1F	1.96	–
C=CCn1c(SCC(N)=O)nnc1-c1cc2c(s1)CCC(CC)C2 (configuration not stated)	-16.5	–
CN(C)C=NC(=O)c1cccn1-c1ncc(C(F)(F)F)cc1Cl	-0.565	–
Cc1ccc(C(=O)N2CC(=O)Nc3ccccc32)o1	0.857	–
CC(C)(C)OC(=O)N1CCC(c2c(C(=O)N3CCN(c4cccc(Cl)c4)CC3)cnn2-c2cccc(Cl)c2)CC1	–	9.2 µM (active)
CC(C)(C)c1ccc(CN2C(=O)c3ccccc3S2(=O)=O)cc1	–	20.6 µM (active)
CC(NC(=O)c1ccccc1SCC(=O)N1CCCC1)c1ccccc1 (configuration not stated)	-12.4	–
O=C(CCCOc1ccccc1)NNC(=O)c1ccc(Cl)cc1	5.41	–
CC(=O)c1cc(C#N)c(SCC(=O)C(C)(C)C)nc1C	–	3.16 µM (active)
